In the supplement of paper PMC12067093, “Discovery and optimisation of a covalent ligand for TRIM25 and its application to targeted protein ubiquitination” (Chemical Science, 2025):
The full data set covers some 21,000 targets. This sample favours those with the largest changes.

Assays:
Assay in all cases: probe-labelled cysteine peptide fold change vs DMSO (competition) (log2 fold change); higher = less target engagement (more negative = stronger competition)
Settings in all cases: THP-1, incubation time: 4 h
[1] = biological target: A6NIZ1_A6NIZ1_118_VKDTDDVPMILVGNKCDLEDERVVGK<|>RAP1B_P61224_118_VKDTDDVPMILVGNKCDLEDERVVGK (UniProt P61224+A6NIZ1)
[2] = biological target: A6NNZ2_A6NNZ2_303_NMMAACDPR<|>TUBB4A_P04350_303_NMMAACDPR<|>TUBB_P07437_303_NMMAACDPR<|>TUBB4B_P68371_303_NMMAACDPR<|>TUBB3_Q13509_303_NMMAACDPR<|>TUBB2A_Q3ZCM7_303_NMMAACDPR<|>TUBB8_Q9BUF5_303_NMMAACDPR<|>TUBB6_Q9BVA1_303_NMMAACDPR (UniProt Q9BVA1+Q3ZCM7+Q13509+P68371+P07437+P04350+Q9BUF5+A6NNZ2)
[3] = biological target: ABCC1_P33527_1047_CLHVDLLHSILR (UniProt P33527)
[4] = biological target: ABCF2_Q9UG63_586_LIQQVAQEIWVCEK (UniProt Q9UG63)
[5] = biological target: ABHD10_Q9NUJ1_229_EAEHHCLLHSPIPVNCPIR (UniProt Q9NUJ1)
[6] = biological target: ABHD15_Q6UXT9_323_EFEEALFCHTK (UniProt Q6UXT9)
[7] = biological target: ABHD16A_O95870_544_HLHNFEATHCTPLPAQNFQMPWHL (UniProt O95870)
[8] = biological target: ABHD17B_Q5VST6_250_CQRPVEPLWVEGAGHNDVELYGQYLER (UniProt Q5VST6)
[9] = biological target: ACAA1_P09110_123_QCSSGLQAVASIAGGIR (UniProt P09110)
[10] = biological target: ACAA1_P09110_177_ARDCLIPMGITSENVAER (UniProt P09110)
[11] = biological target: ACAA2_P42765_116_EAEVVLCGGTESMSQAPYCVR (UniProt P42765)
[12] = biological target: ACAD9_Q9H845_271_GSNTCEVHFENTK (UniProt Q9H845)
[13] = biological target: ACADS_P16219_109_GCASTGVIMSVNNSLYLGPILK (UniProt P16219)
[14] = biological target: ACADVL_P49748_237_TSAVPSPCGK (UniProt P49748)
[15] = biological target: ACADVL_P49748_477_LFVALQGCMDK (UniProt P49748)
[16] = biological target: ACADVL_P49748_603_MLCDTWCIEAAAR (UniProt P49748)
[17] = biological target: ACAP2_Q15057_329_FCFEVVSPTK (UniProt Q15057)
[18] = biological target: ACAP2_Q15057_691_GPLHHATVLGHTGQVCLFLK (UniProt Q15057)
[19] = biological target: ACAT1_P24752_196_IHMGSCAENTAK (UniProt P24752)
[20] = biological target: ACAT1_P24752_413_QGEYGLASICNGGGGASAMLIQK (UniProt P24752)
[21] = biological target: ACAT2_Q9BWD1_360_VNIEGGAIALGHPLGASGCR (UniProt Q9BWD1)
[22] = biological target: ACLY_P53396_633_GVTIIGPATVGGIKPGCFK (UniProt P53396)
[23] = biological target: ACO2_Q99798_451_DLGGIVLANACGPCIGQWDRK (UniProt Q99798)
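Also: competitive profiling in live THP-1 cells: cysteine peptides tagged with an iodoacetamide desthiobiotin (IA-DTB) probe, intensity after compound treatment relative to DMSO-treated cells.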

Sequence of UniProt Q9H845 (Q9H845 whole entry, looked up): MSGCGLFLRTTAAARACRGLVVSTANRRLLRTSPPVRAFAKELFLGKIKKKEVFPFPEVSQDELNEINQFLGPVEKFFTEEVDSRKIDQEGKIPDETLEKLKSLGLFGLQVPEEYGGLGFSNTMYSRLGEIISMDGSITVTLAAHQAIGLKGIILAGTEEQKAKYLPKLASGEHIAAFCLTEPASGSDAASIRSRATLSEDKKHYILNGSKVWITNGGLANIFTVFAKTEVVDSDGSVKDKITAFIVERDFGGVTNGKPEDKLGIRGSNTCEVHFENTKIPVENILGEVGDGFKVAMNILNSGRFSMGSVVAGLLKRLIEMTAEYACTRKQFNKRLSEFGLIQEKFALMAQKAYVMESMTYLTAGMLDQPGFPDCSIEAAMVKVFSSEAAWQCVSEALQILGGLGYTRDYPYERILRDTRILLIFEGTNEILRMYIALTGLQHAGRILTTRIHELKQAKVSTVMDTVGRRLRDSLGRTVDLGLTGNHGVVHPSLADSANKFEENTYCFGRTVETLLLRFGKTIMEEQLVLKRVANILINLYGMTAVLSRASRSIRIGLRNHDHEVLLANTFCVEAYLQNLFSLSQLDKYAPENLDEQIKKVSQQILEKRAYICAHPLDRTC
Sequence of UniProt P33527 (P33527 whole entry, looked up): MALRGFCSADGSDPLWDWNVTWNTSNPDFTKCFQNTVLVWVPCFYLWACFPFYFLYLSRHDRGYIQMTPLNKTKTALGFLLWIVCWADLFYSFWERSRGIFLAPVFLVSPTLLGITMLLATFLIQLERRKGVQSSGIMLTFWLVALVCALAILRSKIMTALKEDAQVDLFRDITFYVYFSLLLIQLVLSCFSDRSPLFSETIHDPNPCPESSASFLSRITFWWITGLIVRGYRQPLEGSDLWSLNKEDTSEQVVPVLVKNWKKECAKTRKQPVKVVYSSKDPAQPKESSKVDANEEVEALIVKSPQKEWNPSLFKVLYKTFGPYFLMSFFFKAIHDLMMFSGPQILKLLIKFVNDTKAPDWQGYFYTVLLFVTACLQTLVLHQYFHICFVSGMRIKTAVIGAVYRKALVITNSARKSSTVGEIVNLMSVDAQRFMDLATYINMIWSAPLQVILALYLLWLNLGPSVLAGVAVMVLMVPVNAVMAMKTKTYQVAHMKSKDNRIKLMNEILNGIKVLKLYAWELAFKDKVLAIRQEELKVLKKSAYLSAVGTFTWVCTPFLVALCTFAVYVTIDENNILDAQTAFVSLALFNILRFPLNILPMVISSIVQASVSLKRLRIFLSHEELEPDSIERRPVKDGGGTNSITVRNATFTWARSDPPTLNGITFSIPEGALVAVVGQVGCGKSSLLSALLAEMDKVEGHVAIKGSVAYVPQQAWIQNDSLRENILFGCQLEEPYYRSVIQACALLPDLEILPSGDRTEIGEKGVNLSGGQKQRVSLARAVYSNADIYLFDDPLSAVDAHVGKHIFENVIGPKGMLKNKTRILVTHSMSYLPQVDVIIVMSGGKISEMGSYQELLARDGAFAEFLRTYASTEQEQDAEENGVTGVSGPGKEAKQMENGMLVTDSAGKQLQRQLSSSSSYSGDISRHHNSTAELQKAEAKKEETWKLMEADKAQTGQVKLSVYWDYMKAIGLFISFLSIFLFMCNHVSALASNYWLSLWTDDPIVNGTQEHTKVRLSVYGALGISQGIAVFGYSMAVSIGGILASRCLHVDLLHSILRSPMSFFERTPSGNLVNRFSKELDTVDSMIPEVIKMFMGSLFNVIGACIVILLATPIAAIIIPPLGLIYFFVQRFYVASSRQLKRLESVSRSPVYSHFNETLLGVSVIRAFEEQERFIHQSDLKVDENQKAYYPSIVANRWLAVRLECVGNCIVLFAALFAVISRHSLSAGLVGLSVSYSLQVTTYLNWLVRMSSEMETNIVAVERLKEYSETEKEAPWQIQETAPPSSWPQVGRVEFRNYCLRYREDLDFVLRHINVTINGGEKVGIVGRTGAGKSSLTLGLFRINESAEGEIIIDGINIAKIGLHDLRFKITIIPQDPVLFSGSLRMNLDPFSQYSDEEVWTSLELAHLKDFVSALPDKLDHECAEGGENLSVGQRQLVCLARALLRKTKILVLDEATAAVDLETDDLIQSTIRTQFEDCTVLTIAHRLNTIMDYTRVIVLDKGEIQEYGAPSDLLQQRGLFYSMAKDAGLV
Sequence of UniProt A6NIZ1 (A6NIZ1 whole entry, looked up): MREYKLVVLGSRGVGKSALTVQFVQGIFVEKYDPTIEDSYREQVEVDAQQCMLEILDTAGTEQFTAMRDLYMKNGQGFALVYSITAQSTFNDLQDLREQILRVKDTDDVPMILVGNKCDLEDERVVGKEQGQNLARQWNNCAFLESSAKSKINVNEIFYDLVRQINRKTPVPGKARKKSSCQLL
Sequence of UniProt A6NIZ1 (P61224 whole entry, looked up): as the sequence (A6NIZ1 whole entry, looked up) above, with R12G, E42K counted along it
Sequence of UniProt O95870 (O95870 whole entry, looked up): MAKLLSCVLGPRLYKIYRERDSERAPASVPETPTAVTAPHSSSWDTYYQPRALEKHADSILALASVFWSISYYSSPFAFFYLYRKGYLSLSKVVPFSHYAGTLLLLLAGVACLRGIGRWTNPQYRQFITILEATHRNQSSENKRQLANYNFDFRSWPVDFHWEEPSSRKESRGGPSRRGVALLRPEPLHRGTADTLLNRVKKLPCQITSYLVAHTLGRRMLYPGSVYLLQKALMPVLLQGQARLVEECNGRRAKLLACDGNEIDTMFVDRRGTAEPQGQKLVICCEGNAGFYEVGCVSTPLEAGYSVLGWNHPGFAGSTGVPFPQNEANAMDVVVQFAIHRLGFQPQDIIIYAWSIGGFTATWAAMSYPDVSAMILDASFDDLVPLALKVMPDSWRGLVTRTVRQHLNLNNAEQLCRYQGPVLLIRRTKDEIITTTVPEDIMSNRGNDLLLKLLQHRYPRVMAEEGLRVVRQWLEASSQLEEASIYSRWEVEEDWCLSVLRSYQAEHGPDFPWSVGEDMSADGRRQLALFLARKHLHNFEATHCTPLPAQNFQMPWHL
Sequence of UniProt P24752 (P24752 whole entry, looked up): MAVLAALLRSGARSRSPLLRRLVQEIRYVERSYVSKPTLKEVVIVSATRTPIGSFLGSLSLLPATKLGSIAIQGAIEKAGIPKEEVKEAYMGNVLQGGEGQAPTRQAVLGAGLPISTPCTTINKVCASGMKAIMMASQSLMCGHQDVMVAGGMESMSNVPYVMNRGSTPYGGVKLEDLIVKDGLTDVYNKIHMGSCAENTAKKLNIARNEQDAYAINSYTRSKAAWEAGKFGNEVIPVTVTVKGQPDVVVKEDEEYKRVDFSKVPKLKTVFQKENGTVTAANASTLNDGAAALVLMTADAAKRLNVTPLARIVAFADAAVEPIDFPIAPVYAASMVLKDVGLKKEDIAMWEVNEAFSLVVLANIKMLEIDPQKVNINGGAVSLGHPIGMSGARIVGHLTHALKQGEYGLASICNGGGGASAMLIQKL
Sequence of UniProt P24752 (P24752 whole entry, looked up): as above
Sequence of UniProt Q9UG63 (Q9UG63 whole entry, looked up): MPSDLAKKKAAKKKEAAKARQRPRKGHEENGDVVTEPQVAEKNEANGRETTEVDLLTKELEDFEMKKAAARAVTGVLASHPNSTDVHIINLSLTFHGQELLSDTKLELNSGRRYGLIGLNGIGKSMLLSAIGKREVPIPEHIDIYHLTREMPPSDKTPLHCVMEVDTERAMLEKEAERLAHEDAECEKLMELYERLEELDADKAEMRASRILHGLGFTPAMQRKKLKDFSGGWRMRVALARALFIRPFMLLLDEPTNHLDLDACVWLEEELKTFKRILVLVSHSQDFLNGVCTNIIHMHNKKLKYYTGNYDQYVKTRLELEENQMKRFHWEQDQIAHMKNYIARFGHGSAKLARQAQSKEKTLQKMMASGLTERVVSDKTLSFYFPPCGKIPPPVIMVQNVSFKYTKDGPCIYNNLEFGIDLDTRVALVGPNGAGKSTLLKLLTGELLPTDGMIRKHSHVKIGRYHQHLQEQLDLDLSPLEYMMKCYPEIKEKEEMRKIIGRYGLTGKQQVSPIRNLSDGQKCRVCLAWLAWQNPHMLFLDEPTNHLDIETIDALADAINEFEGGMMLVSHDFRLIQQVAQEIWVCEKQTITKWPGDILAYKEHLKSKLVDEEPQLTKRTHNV
Sequence of ACAP2_Q15057_329_FCFEVVSPTK (Q15057 whole entry, looked up): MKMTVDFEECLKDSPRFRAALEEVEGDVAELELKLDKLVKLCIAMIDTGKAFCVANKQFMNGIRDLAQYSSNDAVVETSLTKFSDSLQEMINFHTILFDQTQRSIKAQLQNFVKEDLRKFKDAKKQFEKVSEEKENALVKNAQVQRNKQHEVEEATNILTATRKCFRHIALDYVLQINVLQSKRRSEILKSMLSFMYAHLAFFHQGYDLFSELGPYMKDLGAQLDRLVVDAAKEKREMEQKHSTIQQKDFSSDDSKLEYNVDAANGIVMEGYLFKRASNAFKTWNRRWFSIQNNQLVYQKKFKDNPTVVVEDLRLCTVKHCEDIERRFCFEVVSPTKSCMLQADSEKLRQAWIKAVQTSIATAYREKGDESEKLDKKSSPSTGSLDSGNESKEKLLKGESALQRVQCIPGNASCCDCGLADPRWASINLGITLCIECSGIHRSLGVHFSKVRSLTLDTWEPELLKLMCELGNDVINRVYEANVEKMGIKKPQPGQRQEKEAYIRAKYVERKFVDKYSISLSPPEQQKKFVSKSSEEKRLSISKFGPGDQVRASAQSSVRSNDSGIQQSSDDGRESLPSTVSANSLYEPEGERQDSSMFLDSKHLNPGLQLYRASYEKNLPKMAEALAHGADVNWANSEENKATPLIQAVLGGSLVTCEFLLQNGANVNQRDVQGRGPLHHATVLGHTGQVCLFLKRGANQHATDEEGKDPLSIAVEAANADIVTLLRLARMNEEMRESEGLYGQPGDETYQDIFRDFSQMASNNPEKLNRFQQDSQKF
Sequence of UniProt Q15057 (Q15057 whole entry, looked up): as above

Cc1cc(C(=O)N2CCCN(C(=O)CCl)CC2)ccc1-c1ccccc1 [compound 10]
probe-labelled cysteine peptide fold change ([1]; 10 µM): -0.667 | probe-labelled cysteine peptide fold change ([1]; 50 µM): -1.16 | probe-labelled cysteine peptide fold change ([2]; 10 µM): -0.0352 | probe-labelled cysteine peptide fold change ([2]; 50 µM): -0.104 | probe-labelled cysteine peptide fold change ([3]; 10 µM): -0.245 | probe-labelled cysteine peptide fold change ([3]; 50 µM): -0.823 | probe-labelled cysteine peptide fold change ([4]; 10 µM): 0.35 | probe-labelled cysteine peptide fold change ([4]; 50 µM): 0.325 | probe-labelled cysteine peptide fold change ([5]; 10 µM): 0.0491 | probe-labelled cysteine peptide fold change ([5]; 50 µM): 0.0493 | probe-labelled cysteine peptide fold change ([6]; 10 µM): 0.0269 | probe-labelled cysteine peptide fold change ([6]; 50 µM): -0.0455 | probe-labelled cysteine peptide fold change ([7]; 10 µM): -0.497 | probe-labelled cysteine peptide fold change ([7]; 50 µM): -1.15 | probe-labelled cysteine peptide fold change ([8]; 10 µM): 0.198 | probe-labelled cysteine peptide fold change ([8]; 50 µM): 0.147 | probe-labelled cysteine peptide fold change ([9]; 10 µM): -0.136 | probe-labelled cysteine peptide fold change ([9]; 50 µM): -0.197 | probe-labelled cysteine peptide fold change ([10]; 10 µM): -0.114 | probe-labelled cysteine peptide fold change ([10]; 50 µM): 0.0101 | probe-labelled cysteine peptide fold change ([11]; 10 µM): -0.0523 | probe-labelled cysteine peptide fold change ([11]; 50 µM): 0.00696 | probe-labelled cysteine peptide fold change ([12]; 10 µM): 0.0883 | probe-labelled cysteine peptide fold change ([12]; 50 µM): 0.106 | probe-labelled cysteine peptide fold change ([13]; 10 µM): 0.363 | probe-labelled cysteine peptide fold change ([13]; 50 µM): 0.27 | probe-labelled cysteine peptide fold change ([14]; 10 µM): -0.143 | probe-labelled cysteine peptide fold change ([14]; 50 µM): -0.259 | probe-labelled cysteine peptide fold change ([15]; 10 µM): -0.223 | probe-labelled cysteine peptide fold change ([15]; 50 µM): 0.311 | probe-labelled cysteine peptide fold change ([16]; 10 µM): -0.105 | probe-labelled cysteine peptide fold change ([16]; 50 µM): -0.188 | probe-labelled cysteine peptide fold change ([17]; 10 µM): 0.23 | probe-labelled cysteine peptide fold change ([17]; 50 µM): 0.177 | probe-labelled cysteine peptide fold change ([18]; 10 µM): -0.107 | probe-labelled cysteine peptide fold change ([18]; 50 µM): -1.08 | probe-labelled cysteine peptide fold change ([19]; 10 µM): -0.282 | probe-labelled cysteine peptide fold change ([19]; 50 µM): -1.22 | probe-labelled cysteine peptide fold change ([20]; 10 µM): -0.164 | probe-labelled cysteine peptide fold change ([20]; 50 µM): -1.09 | probe-labelled cysteine peptide fold change ([21]; 10 µM): 0.232 | probe-labelled cysteine peptide fold change ([21]; 50 µM): 0.226 | probe-labelled cysteine peptide fold change ([22]; 10 µM): -0.00834 | probe-labelled cysteine peptide fold change ([22]; 50 µM): 0.0362 | probe-labelled cysteine peptide fold change ([23]; 10 µM): -0.125 | probe-labelled cysteine peptide fold change ([23]; 50 µM): -0.398
